Source: PubChem BioAssay (NCATS)
Records with an inconclusive call do not appear. Calls of active or inactive are those of the source. Calls follow the shape of the dose curve; as a rule, active = well fitted cell-killing curve with a large enough effect; inconclusive = small, poorly fitted or top-dose-only effect, or effect the other way; inactive = flat fitted curve, though single readings scatter.

How the values were obtained:
Test in all cases: Primary qHTS to identify gynecologic anti-cancer compounds using libraries of approved drugs and bioactive compounds (AID 1345084); also: nearly all actives have a fitted effect of over 55% in size
[1] = test system: C33A; conditions: Gynecologic cancer cell panel viability, ATPlite luminescence, 48 h; series mostly up to 57.5 µM
Method in brief: (§1)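 Luminescence from the ATPlite ATP-monitoring reagent indicates viable cell number; lower signal means cytotoxicity. Cells received compound 16 h after seeding and were exposed for 48 h across five concentrations.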

[2] = test system: CAOV3; conditions: Gynecologic cancer cell panel viability, ATPlite luminescence, 48 h; series mostly up to 57.5 µM
Method in brief: as §1

[3] = test system: CASKI; conditions: Gynecologic cancer cell panel viability, ATPlite luminescence, 48 h; series mostly up to 57.5 µM
Method in brief: as §1

[4] = test system: Es-2; conditions: Gynecologic cancer cell panel viability, ATPlite luminescence, 48 h; series mostly up to 57.5 µM
Method in brief: as §1

[5] = test system: HeLa; conditions: Gynecologic cancer cell panel viability, ATPlite luminescence, 48 h; series mostly up to 57.5 µM
Method in brief: as §1

[6] = test system: Hek293T; conditions: Gynecologic cancer cell panel viability, ATPlite luminescence, 48 h, control line for the selectivity index; series mostly up to 57.5 µM
Method in brief: as §1

[7] = test system: JEG-3; conditions: Gynecologic cancer cell panel viability, ATPlite luminescence, 48 h; series mostly up to 57.5 µM
Method in brief: as §1

[8] = test system: OV90; conditions: Gynecologic cancer cell panel viability, ATPlite luminescence, 48 h; series mostly up to 57.5 µM
Method in brief: as §1

[9] = test system: PA-1; conditions: Gynecologic cancer cell panel viability, ATPlite luminescence, 48 h; series mostly up to 57.5 µM
Method in brief: as §1

[10] = test system: SKOV3; conditions: Gynecologic cancer cell panel viability, ATPlite luminescence, 48 h; series mostly up to 57.5 µM
Method in brief: as §1

[11] = test system: Tov-21-G; conditions: Gynecologic cancer cell panel viability, ATPlite luminescence, 48 h; series mostly up to 57.5 µM
Method in brief: as §1

[12] = test system: Tov112D; conditions: Gynecologic cancer cell panel viability, ATPlite luminescence, 48 h; series mostly up to 57.5 µM
Method in brief: as §1
% is scaled to controls: 0 for no effect and ±100 for the full control effect.

C[C@@H]1O[C@@H](OC2C(O[C@H]3[C@H](O[C@H]4CC[C@@]5(C)C(CC[C@]6(C)C5CC=C5C7CC(C)(C)CC(O)[C@]7(C)CC[C@]56C)C4(C)C)O[C@H](C(=O)O)[C@@H](O)[C@@H]3O)OC(CO)C(O)C2O)[C@H](O)[C@H](O)[C@H]1O (some centres undefined)
inactive: activity change, negative = cytotoxicity [1] 9.23% [at 11.6 µM] | activity change, negative = cytotoxicity [2] 0.0107% [at 11.6 µM] | activity change, negative = cytotoxicity [3] 13.1% [at 11.6 µM] | activity change, negative = cytotoxicity [4] 2.61% [at 11.6 µM] | activity change, negative = cytotoxicity [5] 3.53% [at 11.6 µM] | activity change, negative = cytotoxicity [6] 5.4% [at 11.6 µM] | activity change, negative = cytotoxicity [7] 7.17% [at 11.6 µM] | activity change, negative = cytotoxicity [8] 7.68% [at 11.6 µM] | activity change, negative = cytotoxicity [9] 0.277% [at 11.6 µM] | activity change, negative = cytotoxicity [10] 6.34% [at 11.6 µM] | activity change, negative = cytotoxicity [11] 5% [at 11.6 µM] | activity change, negative = cytotoxicity [12] 11.6% [at 11.6 µM]

CC1(C)CC2C3=CCC4[C@@]5(C)CC[C@H](OC6OCC(O)C(OC7OC(CO)C(O)C(O)C7O)C6O)C(C)(C)C5CC[C@@]4(C)[C@]3(C)C[C@H](O)[C@@]2(CO)[C@H](OC(=O)c2ccccc2)C1 (some centres undefined)
inactive: activity change, negative = cytotoxicity [1] -0.821% [at 11.6 µM] | activity change, negative = cytotoxicity [2] -7.46% [at 11.6 µM] | activity change, negative = cytotoxicity [3] -3.21% [at 11.6 µM] | activity change, negative = cytotoxicity [4] -3.08% [at 11.6 µM] | activity change, negative = cytotoxicity [5] 2.29% [at 11.6 µM] | activity change, negative = cytotoxicity [6] 17.5% [at 11.6 µM] | activity change, negative = cytotoxicity [7] 8.97% [at 11.6 µM] | activity change, negative = cytotoxicity [8] 18.5% [at 11.6 µM] | activity change, negative = cytotoxicity [9] 10.1% [at 11.6 µM] | activity change, negative = cytotoxicity [10] 0% [at 11.6 µM] | activity change, negative = cytotoxicity [11] 6.98% [at 11.6 µM] | activity change, negative = cytotoxicity [12] -1.17% [at 11.6 µM]

Cc1cc(C)c2nc(-c3ccccn3)cc(C(=O)Nc3ccc(S(=O)(=O)Nc4onc(C)c4C)cc3)c2c1
inactive: Potency [1] | Potency [2] | outcome [3] | Potency [4] | Potency [5] | Potency [6] | Potency [7] | Potency [8] | Potency [9] | Potency [10] | Potency [11] | Potency [12]

CC(=O)OC/C(=C/C(=O)O)CC[C@@H]1C(C)=CC(=O)[C@@H]2C(C)(C)CCC[C@@]12C
inactive: Potency [1] | Potency [2] | outcome [3] | Potency [4] | Potency [5] | Potency [6] | Potency [7] | Potency [8] | Potency [9] | Potency [10] | Potency [11] | Potency [12]

OC[C@@]1(O)CO[C@H](OC[C@H]2O[C@@H](OC(CCCCc3ccc(O)cc3)CCc3ccc(O)cc3)[C@H](O)[C@@H](O)[C@@H]2O)[C@@H]1O (some centres undefined)
inactive: Potency [1] | Potency [2] | outcome [3] | Potency [4] | Potency [5] | Potency [6] | Potency [7] | Potency [8] | Potency [9] | Potency [10] | Potency [11] | Potency [12]

COc1cc2c(c(OC)c1O)C(c1ccc(O)cc1)C1C(=O)OC3C(COC(=O)C1=C2)OC(CO)(OC1OC(COC(=O)/C=C/c2ccc(OC4OC(C)C(O)C(O)C4O)cc2)C(O)C(O)C1O)C3O (centres undefined)
inactive: activity change, negative = cytotoxicity [1] 12% [at 11.6 µM] | activity change, negative = cytotoxicity [2] -2.13% [at 11.6 µM] | activity change, negative = cytotoxicity [3] 3.12% [at 11.6 µM] | activity change, negative = cytotoxicity [4] 0.658% [at 11.6 µM] | activity change, negative = cytotoxicity [5] -0.142% [at 11.6 µM] | activity change, negative = cytotoxicity [6] 7.04% [at 11.6 µM] | activity change, negative = cytotoxicity [7] 8.95% [at 11.6 µM] | activity change, negative = cytotoxicity [8] 10.3% [at 11.6 µM] | activity change, negative = cytotoxicity [9] -0.775% [at 11.6 µM] | activity change, negative = cytotoxicity [10] 25.2% [at 11.6 µM] | activity change, negative = cytotoxicity [11] -2.98% [at 11.6 µM] | activity change, negative = cytotoxicity [12] -3.14% [at 11.6 µM]

CC(C)CC(c1c(O)c(C=O)c(O)c(C=O)c1O)C1CCC(C)(O)C2CC(C(C)(C)O)CCC12C (centres undefined)
inactive: Potency [1] | Potency [2] | outcome [3] | Potency [4] | Potency [5] | Potency [6] | Potency [7] | Potency [8] | Potency [9] | Potency [10] | Potency [11] | Potency [12]

COc1ccc(C(=O)OC2C3C=COC(OC4OC(CO)C(O)C(O)C4O)C3C3(CO)OC23)cc1OC (centres undefined)
inactive: Potency [1] | Potency [2] | outcome [3] | Potency [4] | Potency [5] | Potency [6] | Potency [7] | Potency [8] | Potency [9] | Potency [10] | Potency [11] | Potency [12]

CC(O)C(O)/C=C/C=C/C(=O)O[C@@H]1C=C(C(=O)O)[C@](O)(CO)[C@@]2(C)CCCC(C)(C)[C@H]12 (some centres undefined)
inactive: Potency [1] | Potency [2] | outcome [3] | Potency [4] | Potency [5] | Potency [6] | Potency [7] | Potency [8] | Potency [9] | Potency [10] | Potency [11] | Potency [12]

C[C@@H]1O[C@@H](O[C@H]2[C@H](OC(=O)[C@]34CCC(C)(C)C[C@H]3C3=CCC5[C@@]6(C)CC[C@H](O[C@@H]7O[C@H](CO[C@@H]8OC[C@H](O)[C@H](O)[C@H]8O)[C@@H](O)[C@H](O)[C@H]7O)C(C)(C)C6CC[C@@]5(C)[C@]3(C)C[C@H]4O)OC[C@@H](O)[C@@H]2O)[C@H](O)[C@H](O[C@@H]2OC[C@](O)(CO)[C@H]2O)[C@H]1O[C@@H]1OC[C@H](O)[C@H](O[C@@H]2OC[C@@H](O)[C@H](O)[C@H]2O)[C@H]1O (some centres undefined)
inactive: activity change, negative = cytotoxicity [1] -0.179% [at 6.55 µM] | activity change, negative = cytotoxicity [2] 23.4% [at 6.55 µM] | activity change, negative = cytotoxicity [3] 9.95% [at 6.55 µM] | activity change, negative = cytotoxicity [4] 8.45% [at 6.55 µM] | activity change, negative = cytotoxicity [5] 22.1% [at 6.55 µM] | activity change, negative = cytotoxicity [6] 8.51% [at 6.55 µM] | activity change, negative = cytotoxicity [7] -2.51% [at 6.55 µM] | activity change, negative = cytotoxicity [8] -11.9% [at 6.55 µM] | activity change, negative = cytotoxicity [9] -3.2% [at 6.55 µM] | activity change, negative = cytotoxicity [10] 6.12% [at 6.55 µM] | activity change, negative = cytotoxicity [11] 4.71% [at 6.55 µM] | activity change, negative = cytotoxicity [12] 0.0459% [at 6.55 µM]

COC(=O)C1=CO[C@@H](O[C@@H]2O[C@H](CO)[C@@H](O)[C@H](O)[C@H]2O)C2C1CC(O)C2C (some centres undefined)
inactive: Potency [1] | Potency [2] | outcome [3] | Potency [4] | Potency [5] | Potency [6] | Potency [7] | Potency [8] | Potency [9] | Potency [10] | Potency [11] | Potency [12]

C[C@@H]1O[C@@H](OC[C@H]2O[C@@H](OCc3ccccc3)[C@H](O)[C@@H](O)[C@@H]2O)[C@H](O)[C@H](O)[C@H]1O
inactive: Potency [1] | Potency [2] | outcome [3] | Potency [4] | Potency [5] | Potency [6] | Potency [7] | Potency [8] | Potency [9] | Potency [10] | Potency [11] | Potency [12]
